The list is a sample of the results.
aSyn UTR act = Activators via SNCA 5'UTR binding, MLPCN; alpha-synuclein 5'UTR reporter, activators screen; activity score, % (tested at 7.5 µM), hits read low; hit rate 7.1% among 300,000; AID 1814; in the data active means activity score below about -60%
An asterisk follows results filed as active.

SMILES	aSyn UTR act
Cc1ccc2c(c1)COc1c3ccc(C(=O)NC(C)C)cc3nn1-2	-204.1*
CC(C)c1ccc(Nc2nnc(SCC(=O)Nc3ncc(S(=O)(=O)c4ccc([N+](=O)[O-])cc4)s3)s2)cc1	-66.5*
CCC(=O)NC(=S)Nc1ccc(-c2nc3ccc(C)cc3s2)cc1	-238.4*
Cc1oc(C(C)(C)C)cc1C(=O)Nc1ccc2c(c1)OCO2	-87.0*
O=C(Nc1ccc(F)cc1F)c1cccc(C(=O)Nc2ccc(F)cc2F)n1	86.7
Cc1ccc(NC(=O)CNCc2cccs2)cc1Br	-84.7*
CCOc1ccc(-c2nnc(SCC(=O)Nc3ccc4c(c3)c3ccccc3n4CC)n2N)cc1	84.2
CCCNC(=O)c1cc(-c2ccco2)on1	-335.0*
COc1ccc(CC(=O)N2CCC(c3ccccc3)C2)cc1 (stereo not drawn)	-65.3*
O=C(NC1CCCCC1)C(=S)NC1CCCCC1	-106.3*
Clc1ccc2nc(COc3ccccc3)[nH]c2c1	-150.7*
COc1cc2c(cc1O)CC[C@@H]1[C@@H]2CC[C@]2(C)[C@@H](O)CC[C@@H]12	75.3
Cc1cc(C)nc(Nc2n[nH]c(-c3ccc(N)cc3)n2)n1	-140.2*
COc1ccc(/C=N/NC(=O)c2ccncc2)cc1COc1ccc(NC(C)=O)cc1	80.0
Cc1cc(/C=N/NC(=O)c2ccsc2)c(C)n1-c1cnccn1	-76.6*
COc1ccc(C(=O)Nc2ccc(OC)c(OC)c2)cc1	-97.6*
O=C(Nc1ccccc1O)c1csc2c1CCCC2	-157.0*
C/C(=N/N=C/c1ccccc1O)c1ccccc1O	-240.0*
CCCCCC(=O)Nc1ccc2ccccc2c1	-174.7*
CN1C2CCC1/C(=C\c1ccccc1)C(=O)/C2=C\c1ccccc1	-185.1*
Clc1cccc(Cl)c1/C=C/c1nc2ccccc2[nH]1	-149.2*
Cc1cnc(NC(=O)CSc2nnc(-c3ccccc3)o2)s1	-138.7*
O=C(CCS(=O)(=O)c1ccc(Br)cc1)Nc1ccc2c(c1)OCO2	-64.1*
O=C(Nc1ccc2c(c1)CCC2)c1cnccn1	-175.4*
O=c1cc(-c2ccc3c(c2)OCCO3)oc2ccc(Cl)cc12	-149.4*
SMILES	aSyn UTR act
COc1ccc2c(c1)C1=NN(/C(C)=C/C(C)=O)C(c3cccc(F)c3)C1CC2 (stereo not drawn)	-63.8*
CC(=O)Nc1ccc(C(=O)Cn2nnc3ccccc3c2=O)cc1	-65.7*
COc1ccc(NC(=S)N2CCc3ccccc3C2)cc1	-81.8*
COCCOC(=O)c1[nH]c2c(c1C)C(=O)CC(c1ccccc1)C2 (stereo not drawn)	77.7
Cc1cccc(N=Nc2c(C)nn(-c3ccccc3)c2N)c1C	-124.4*
Fc1ccccc1-c1nc(-c2ccncc2)no1	-115.9*
Cc1occc1C(=O)N/N=C/c1cccs1	-82.0*
CCOC(=O)C1CCCN(Cc2cc(=O)oc3cc(C)ccc23)C1 (stereo not drawn)	-75.5*
CC(=O)Nc1ccc(S(=O)(=O)NC(CC(=O)NCCc2ccccc2)C(C)C)cc1 (stereo not drawn)	-109.4*
COc1ccc(N/C=C\C(=O)c2ccc(C)cc2)cc1OC	-83.7*
O=C(Nc1nccs1)c1cc(-c2ccncc2)nc2ccccc12	-67.1*
CCc1nnc(NC(=O)CSc2nc(-c3ccc(OC)cc3)ns2)s1	-84.1*
CN(C)c1ccc(/C=C2\CCCCC2=O)cc1	-104.3*
Nc1ccc(-c2nc3ccccc3s2)cn1	-109.6*
O=C(N/N=C/c1ccc2c(c1)OCO2)c1ccc2c(c1)OCCO2	-136.1*
COc1ccc(CNC(=O)Cn2ncn3cccc3c2=O)cc1	-78.3*
COc1ccc(-c2cc(C(=O)N3CCCC3)no2)cc1OC	-122.9*
CCOc1ccc(OCc2ccc(C(=O)O)o2)cc1	-86.7*
Cc1ccc2[nH]c(C(=O)Nc3ccc(F)cc3)cc2c1	-142.2*
Cc1ccc2nc(C)/c(=N\O)c(C)nc2c1	-238.9*
Cc1c(C(=O)Nc2nnc(C(F)(F)F)s2)oc2ccccc12	-235.7*
COc1ccc2c(c1)c(C(=O)N/N=C/c1ccc(Br)cc1)c(C)n2C	-115.5*
Cc1cccc(NC(=S)NNC(=O)c2csc(C(C)C)c2)c1	-211.1*
Cc1ccc2c(c1)c1nc3ccccc3nc1n2C	-90.2*
CC(=O)c1cccc(NC(=O)c2cnn3ccccc23)c1	-106.3*
SMILES	aSyn UTR act
COC(=O)c1ccc(COc2cc(C)ccc2C)o1	-148.7*
Cc1ccc(S(=O)(=O)N/N=C2/CC(c3ccccc3)Oc3ccccc32)cc1[N+](=O)[O-] (stereo not drawn)	-106.4*
CCC/C(=N\NC(=O)c1csc(C)c1C)c1cccs1	-108.9*
COc1ccccc1CN1CC(C(=O)NCc2c(F)ccc(C)c2F)CCC1=O (stereo not drawn)	-72.0*
COC(=O)c1ccccc1SC(CC(=O)c1ccccc1)c1ccc(F)cc1 (stereo not drawn)	-67.9*
Cc1ccc(-c2csc(NC(=O)CSc3nc4ccccc4o3)n2)cc1	-93.7*
CCCCOc1ccc(N=Nc2ccc(N)nc2N)cn1	-300.0*

Screens from PubChem BioAssay.
